Source: PubChem BioAssay AID1035470 (Broad Institute, 2014)
Fewer than 10 of roughly 1,800 compounds were called active. Not shown: some 16% with an inconclusive outcome.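 Rule for the calls: active = compound lowering the normal-ribosome reporter at least twice as much as the humanized-ribosome reporter, growth loss under a set limit; inconclusive = no clear call, values can overlap the other calls; inactive = the rest.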 The list is a sample of the results. Measured potencies and affinities stand elsewhere.

Test: growth inhibition of wild-type GFP E. coli versus G2058-humanized strain, dose response, G2058 mutant RFP vs wild-type GFP, cherry-pick, two tests (AID 1035470)
Details: E. coli WT-GFP vs G2058-humanized RFP, fluorescence, 24 h; series mostly up to 50 µM; activity change, negative = inhibition: at the top concentration

Activity change, negative = inhibition, inactive:
O=S1(=O)N[C@H](Cc2ccccc2)COc2cc(N3CCSCC3)ccc21 -14
COc1cccc(NC(=O)c2ccc(NCCCN3CCC(C)CC3)c([N+](=O)[O-])c2)c1 -20
Cc1noc(C)c1S(=O)(=O)N(Cc1ccccc1)C(C)C -8.45
Cc1ccc(-c2c(=O)n(O)c3ccccc3[n+]2[O-])cc1 -1.24
Cc1nn2c(C)c(C(=O)Nc3ccccc3)cnc2c1-c1ccccc1 -2.61
CC(C)(C)S(=O)(=O)Cc1nc(-c2ccc(Cl)c(Cl)c2)cs1 -9.21
CCCCc1cc2c(cc1NC(=O)CN1CCCCC1)OCCO2 2.37
COC(=O)c1ccsc1NC(=O)c1cccc(OC)c1 -15.2
O=[N+]([O-])c1ccc(O)c(CSc2nnnn2-c2ccccc2)c1 1.54
COCC(C)NC(=O)c1nn(Cc2ccccc2)c(=O)c2ccccc12 (stereo not given) -8.39
Cc1ccc(NC(=O)C[n+]2cc(-c3ccccc3)n3c2CCC3)c(C)c1 -8.76
COc1cc(OC)c(NS(=O)(=O)c2cccc(C(=O)OCC(=O)NCC3CCCO3)c2)cc1Cl (stereo not given) -3.42
Cc1ccc(Nc2nc(C(=O)NCC3CCCO3)cs2)cc1 (stereo not given) 0.237
CCOC(=O)c1cccc(OS(=O)(=O)Cc2ccccc2)c1 -24.3
Cc1ccc(S(=O)(=O)NCc2c(-c3ccccc3)noc2C)cc1 -15.8
Cc1ccc(NC(=O)COC(=O)CCNS(=O)(=O)c2c(Cl)cccc2Cl)cc1 1.97
CC1CCN(C(=O)COC(=O)c2ccccc2NC(=O)c2ccco2)CC1 -7.91
CCc1cccc(NC(=O)c2ccc3c(=O)n4c(nc3c2)CCCCC4)c1 -6.15
Cc1cc(C)cc(NC(=O)COC(=O)CC2CCCC2)c1 4.58
CCn1c(COc2cccc(OC)c2)nnc1SCC(=O)Nc1cc(OC)ccc1OC -12
COc1ccc(S(=O)(=O)N2CCOc3ccccc32)cc1 -15.4
COc1ccc(-n2nc3cc(N)c(Br)cc3n2)cc1 -9.4
COC(=O)[C@]1(Sc2ccc(C)cc2)CC(=O)N[C@@H]1c1ccccc1 -6.4
O=C(CSc1nc2ccccc2n1S(=O)(=O)c1cccc([N+](=O)[O-])c1)NCCc1ccccc1 -5.02
S=c1[nH]nc(-c2ccc3ccccc3n2)n1-c1ccc2c(c1)OCCO2 -7.71
Cc1ccnc(NS(=O)(=O)c2ccc(NC(=O)c3ccc4c(c3)OCCO4)cc2)n1 -9.76
COc1ccc(OC)c(-c2nn(-c3ccccc3)cc2C(=O)N2CCc3ccccc3C2)c1 -18.4
COC(=O)c1sccc1NC(=O)CNC(=O)c1ccccc1 -7.99
Cc1c(Cc2ccccc2)sc(NC(=O)Cc2ccccc2)c1C(N)=O -0.013
O=C(Cc1c(F)cccc1Cl)N(Cc1ccccc1)c1ccccn1 -16.8
